# Screens as filed in PubChem BioAssay.
# TIM10 inh: growth inhibitors of TIM10 yeast strain. 330,000 compounds, 1.4% hits. inhibition, % at 10 µM. AID 463195. S. cerevisiae TIM10 strain growth, BacTiter-Glo luminescence, 24 h;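 active means inhibition of 40% or more at the single tested concentration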;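 further: wild-type TIM10 isogenic control strain grown at permissive 25 °C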
# tim23-1 inh: tim23-1 yeast growth inhibition | S. cerevisiae tim23-1 growth, BacTiter-Glo luminescence, 24 h | inhibition, % at 20 µM | 330,000 compounds, 1.3% hits | AID 463212;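 active means growth inhibition of the mutant yeast at or above 50%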;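 further: temperature-sensitive mutant grown at 25 °C; plate controls were DMSO-treated mutant yeast for no effect and medium wells lacking yeast for full effect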
# tim10-1 inh: inhibits growth of tim10-1 mutant yeast | S. cerevisiae tim10-1 ts strain growth, BacTiter-Glo, 24 h | inhibition, % at 20 µM | 330,000 compounds, 2.2% hits | AID 463190;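 active means inhibition of at least 40%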;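 further: mutant grown at 25 °C; 0% = DMSO wells with yeast and 100% = wells holding no yeast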
# NALP1 inh: inhibitors of NALP1 inflammasome in yeast | inhibition, % at 10 µM | AID 2071 | S. cerevisiae NALP1/ASC/caspase-1 growth, X-gal OD620, 72 h | 280,000 compounds, 0.61% hits; in the data active means inhibition mostly above about 24%, no sharp cut-off; inactive means mostly below about 32%
# V-ATPase pHluor: alters yeast V-ATPase proton transport; response, % at 10 µM; 350,000 compounds, 0.37% hits; S. cerevisiae, pHLuorin cytosolic pH fluorescence; in the data active means response mostly above about 7.3%, no sharp cut-off; inactive means mostly below about 5.4%; further: actives read high
# NALP3 yeast inh: NALP3 inhibition in yeast. Yeast reconstituted NLRP3/ASC/caspase-1, beta-gal luminescence, 24 h. inhibition, % at 10 µM. 330,000 compounds, 0.39% hits. AID 2825;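 active means inhibition of 50% or more; inactive means inhibition below 50%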;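 further: plate controls were induced DMSO wells for no effect and uninduced yeast grown without galactose for full effect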
# tim10-1 confirm: tim10-1 yeast growth inhibition, confirmed; shares compounds with tim10-1 inh; S. cerevisiae tim10-1 ts strain growth, BacTiter-Glo, 24 h; inhibition, % at 20 µM; 7,400 compounds, 56% hits; AID 463213;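 active means inhibition of yeast growth at or above a set limit in either of two repeat tests at 20 µM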;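 further: tim10-1 mutant grown at permissive 25 °C to find synthetic lethal compounds; 0% = DMSO yeast wells and 100% = medium wells without yeast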
# Active calls of the source: *; / = not tested or not shown. Most compounds without a hit are left out; they make up all but 4.2% or so of the library.
SMILES,TIM10 inh,tim23-1 inh,tim10-1 inh,NALP1 inh,V-ATPase pHluor,NALP3 yeast inh,tim10-1 confirm
Cc1cccn2c(=O)c3cc(C(=O)NCc4ccc(F)cc4)c(=N)n(CC4CCCO4)c3nc12 (centres undefined),4,1,0,4,-5,12,/
CCOc1cccc(-c2nnc3sc(C4CCCCC4)nn23)c1,31,40,41*,-15,4,-20,13
COc1ccc(/C=N/Nc2cn[nH]c(=O)c2Cl)cc1,32,20,42*,35,-3,-2,9
COc1ccc(Cc2n[nH]c(=S)n2NC(=O)Nc2ccc(Cl)c(Cl)c2)cc1,31,18,43*,/,2,16,64*
Cc1ccc(C)c(NC(=S)NNC(=O)c2cc3c(s2)CCC(C)C3)c1 (centres undefined),22,33,44*,30,-3,6,34*
Cc1ccc(C(=O)N2CCCC(N3CCN(c4cccc(C(F)(F)F)c4)CC3)C2)s1 (centres undefined),18,35,42*,23,2,10,21
Fc1ccc(-c2ccnc3nc(N4CCN(c5ccccc5)CC4)nn23)cc1,23,41,33,-10,-4,4,/
Cc1ccccc1NC(=S)NCCSc1ccc(Cl)cc1,25,30,47*,0,0,23,26
CCc1c(C(=O)NCc2ccccc2Cl)[nH]c(C)c1C(C)=O,-5,12,56*,11,2,16,-5
CC1(C)CC[C@]2(C(=O)O[C@@H]3OC(CO)[C@@H](O)[C@H](O)[C@H]3O)CC[C@]3(C)C(=CCC4[C@@]5(C)CC[C@H](O[C@@H]6OC(C(=O)O)[C@@H](O)[C@H](O)[C@H]6O)C(C)(C)C5CC[C@]43C)[C@@H]2C1 (some centres undefined),1,28,40*,/,-2,-19,22
O=S(=O)(Nc1ccc2c(c1)oc1ccccc12)N1CCCC1,39,22,48*,11,0,12,27
CC(=O)Nc1ccc(NC(=S)NC(=O)C2CC2)cc1,-2,10,6,22,-2,-2,/
COc1ccc(NC(=S)NCCc2ccccc2)c(C)c1,-14,12,19,4,1,15,/
Cc1cc(NC(=O)c2noc3c2CCCC3)nn1Cc1ccc(Cl)cc1,17,27,45*,12,-4,16,22
O=C(C1Cc2ccccc2CN1S(=O)(=O)c1ccc(F)cc1)N1CCCCCC1 (centres undefined),12,33,34,16,0,21,/
O=C1CC(N2CCN(c3ccccc3Cl)CC2)C(=O)N1c1ccccc1 (centres undefined),-12,11,49*,10,1,17,19
O=c1[nH]cnc2c1C1(CCCC1)Cc1ccccc1-2,26,40,36,/,-6,8,/
Cc1ccc(-c2csc3ncnc(-n4nnc5ccccc54)c23)cc1C,25,38,42*,27,0,0,31*
O=CNC1CCCc2c1[nH]c1ccc(Cl)cc21 (centres undefined),30,33,45*,-16,-2,8,28
COc1ccc2c(c1)CCC/C2=N/OC(=O)c1ccccc1OC,24,43,28,13,16,17,/
CCC(=O)Nc1sc2c(c1C#N)CC(C)(CC)OC2 (centres undefined),-18,29,1,2,-5,-2,/
COc1ccc([C@H]2CC(=O)C=C(c3ccccc3C(F)(F)F)C2)cc1,-8,32,15,/,0,5,/
CCOC(=O)c1ccc(NC(=O)CNC(=O)c2ccccc2)cc1,-13,3,0,0,1,2,/
COc1ccccc1-n1c(SCC(=O)c2ccc(O)cc2O)nc2cc([N+](=O)[O-])ccc21,4,39,41*,26,1,17,29
CC(=O)Cc1cc(O)c2ccccc2c1OC(=O)c1ccccc1,27,48,43*,3,0,2,38*
SMILES,TIM10 inh,tim23-1 inh,tim10-1 inh,NALP1 inh,V-ATPase pHluor,NALP3 yeast inh,tim10-1 confirm
O=C(c1csc2ccccc12)N1CCN(c2ccccn2)CC1,22,20,17,-8,8,8,/
CC(=O)Nc1ccccc1OCC(=O)c1cc(C)n(Cc2cccs2)c1C,16,19,48*,7,/,-8,19
NNC(=O)c1[nH]c2ccccc2c1-c1ccccc1,25,50,42*,4,0,20,35*
COC(/C(=N/O)c1ccc(Cl)cc1)c1ccccc1 (centres undefined),26,47,47*,4,1,-20,31*
O=C(Oc1ccc2ccc(=O)oc2c1)c1ccco1,30,31,46*,-2,0,14,20
CCOC(=O)c1c(C)oc2ccc(NS(=O)(=O)c3cccs3)cc12,29,37,42*,4,-11,-1,21
CCOc1ccc(NC(=O)CN2CCN(S(=O)(=O)c3ccc(Cl)cc3)CC2)cc1,10,37,41*,7,-1,7,22
Cc1cc2nnc(SCC(=O)NCc3ccco3)n2c2ccccc12,-8,10,14,/,2,-6,/
COc1ccc(CCN(Cc2ccccn2)C(=S)Nc2cccc(C)c2)cc1OC,31,22,30,4,-4,11,/
O=c1c2ccccc2sn1-c1ccc(S(=O)(=O)N2CCCCC2)cc1,22,1,19,/,-4,18,/
O=C(c1nc2ccccc2s1)N1CCN(c2ccccn2)CC1,10,28,45*,6,3,33,27
Cc1cc(N2CCC(C(=O)NCC3CC3)CC2)nc(-c2ccccc2)n1,4,13,10,2,-1,4,/
Cc1nc(NS(=O)(=O)c2cccs2)c2c3c(sc2n1)CCC3,26,43,44*,12,-3,8,29*
Cc1cc(OCC(=O)Nc2sc3c(c2C#N)CC(C)(C)NC3(C)C)c(C(C)C)cc1Cl,18,25,47*,-2,-1,26,24
CN(C)CCCN(C(=O)c1sc2ccccc2c1Cl)c1nc2c(F)cccc2s1,19,21,11,12,3,5,/
OC(COC(c1ccc(Cl)cc1)c1ccc(Cl)cc1)CN1CCc2ccccc2C1 (centres undefined),31,18,44*,42,3,31,-3
COc1ccc(/C=N/NC(=O)Cc2ccc(Cl)cc2)cc1OC,31,-21,-12,-1,1,4,/
CC(=O)/C(=N\Nc1ccccc1Cl)Sc1nnc(-c2ccccc2)n1-c1ccccc1,22,11,13,14,-4,20,/
COCCOC(=O)C1=C(C)NC(=S)NC1c1cccs1 (centres undefined),4,-8,1,3,-2,10,/
